This passage reports max response, outcome and Potency results from PubChem BioAssay (NCATS).

One test has as its system CRL-7250. Nature of the test: Cytotoxic Profiling of Annotated Libraries Using Quantitative High-Throughput Screening (AID 1296008). For max response: % is set by controls: 0 for no effect and ±100 for the full control effect. To be noted: Five cell lines viability, CellTiter-Glo ATP luminescence, 48-72 h; max response: stronger effect = lower value. The procedure, abridged:
(§1)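 Cytotoxicity was measured as CellTiter-Glo ATP luminescence, read after 10 min at room temperature. Compound treatment of the cells lasted 48 or 72 hr at 37 degrees Celsius in a qHTS format.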
On the technique in general: Cellular ATP, detected with luciferase, serves as a proxy for viable cell number.

The test system of another test is HEK293. The test is described as above. To be noted: Five cell lines viability, CellTiter-Glo ATP luminescence, 48-72 h; max response: stronger effect = lower value. The procedure, abridged: as §1
Another test deals with ECU. Nature of the test: qHTS profiling for inhibitors of Plasmodium falciparum proliferation (AID 504749). To be noted: P. falciparum in erythrocytes, SYBR Green DNA, 72 h; series mostly up to 28.7 µM. Put shortly:
(§2)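 Three-day growth assay of blood-stage parasites in erythrocytes (0.3% parasitemia, 2.5% hematocrit) at 37 C, 5% CO2, quantified by SYBR Green DNA staining after overnight detergent lysis.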
(In qHTS, concentration-response curves come from the screen itself.)

In another test the test system is FAB9. The test is described as above. To be noted: P. falciparum in erythrocytes, SYBR Green DNA, 72 h; series mostly up to 28.7 µM. The procedure, abridged: as §2
In a further test the test system is GB4. The description is as above. To be noted: P. falciparum in erythrocytes, SYBR Green DNA, 72 h; series mostly up to 28.7 µM. Put shortly:
as §2

The subject of a further test is HB3. The description is as above. The conditions noted are these: P. falciparum in erythrocytes, SYBR Green DNA, 72 h; series mostly up to 28.7 µM. The procedure, abridged:
as §2

The next test relates to ICS. The test is described as above. The conditions noted are these: P. falciparum in erythrocytes, SYBR Green DNA, 72 h; series mostly up to 28.7 µM. The procedure, abridged: as §2
The subject of the next test is JCK. The test is described as above. To be noted: P. falciparum in erythrocytes, SYBR Green DNA, 72 h; series mostly up to 28.7 µM. Put shortly: as §2
For a further test, the system named is N140. The test is described as above. The conditions noted are these: P. falciparum in erythrocytes, SYBR Green DNA, 72 h; series mostly up to 28.7 µM. Put shortly: as §2
Another test deals with P93_24. Described as above. The conditions noted are these: P. falciparum in erythrocytes, SYBR Green DNA, 72 h; series mostly up to 28.7 µM. The procedure, abridged: as §2
Another test relates to P94_40. The test is described as above. The conditions noted are these: P. falciparum in erythrocytes, SYBR Green DNA, 72 h; series mostly up to 28.7 µM. Put shortly: as §2
A further test has as its system PAD. The test is described as above. The conditions noted are these: P. falciparum in erythrocytes, SYBR Green DNA, 72 h; series mostly up to 28.7 µM. Put shortly: as §2
A further test deals with PC15. Described as above. To be noted: P. falciparum in erythrocytes, SYBR Green DNA, 72 h; series mostly up to 28.7 µM. Put shortly: as §2
A further test deals with PC26. Described as above. The conditions noted are these: P. falciparum in erythrocytes, SYBR Green DNA, 72 h; series mostly up to 28.7 µM. Put shortly:
as §2

The subject of another test is PC49. The description is as above. To be noted: P. falciparum in erythrocytes, SYBR Green DNA, 72 h; series mostly up to 28.7 µM. Put shortly: as §2
A further test has as its system SC27B. Described as above. To be noted: P. falciparum in erythrocytes, SYBR Green DNA, 72 h; series mostly up to 28.7 µM. Put shortly:
as §2

A further test has as its system TAB109. The description is as above. To be noted: P. falciparum in erythrocytes, SYBR Green DNA, 72 h; series mostly up to 28.7 µM. Put shortly: as §2
The next test concerns TAB113. The description is as above. To be noted: P. falciparum in erythrocytes, SYBR Green DNA, 72 h; series mostly up to 28.7 µM. Put shortly: as §2
For a further test, the system named is TAB165. The test is described as above. The conditions noted are these: P. falciparum in erythrocytes, SYBR Green DNA, 72 h; series mostly up to 28.7 µM. The procedure, abridged: as §2
The test system of a further test is W2. The description is as above. To be noted: P. falciparum in erythrocytes, SYBR Green DNA, 72 h; series mostly up to 28.7 µM. Put shortly:
as §2

The structures appear in SMILES notation. Where “and” joins values, the source holds several entries; their conditions need not be identical. Equal values may be shown once. Inconclusive results are not listed. Unmarked numbers belong to inactive results. Calls of active or inactive are those of the source. Calls come from the whole dose curve; as a rule, active = well fitted inhibition curve with a large enough effect; inconclusive = small, poorly fitted or top-dose-only effect; inactive = flat fitted curve, though single readings scatter. *1 amine or outer side, *2 acyl side, *3 side chain or, on linkers, in order; H or OH if unused. Where a SMILES comes first, the peptide text is derived from it. Bridges are numbered along the chain shown (N, C = ends). [ ]: non-standard residue; d: D form. The star is where a group is joined. ξ: configuration not given here. X10 = NC1=NCCC(C(N[*:1])C(=O)[*:2])N1; ΔAla(3-NHCONH2) = NC(=O)NC=C(N)C(=O)O; ξβ3hOrn = NCCCC(N)CC(=O)*; Dap = NC[CH](N)C(=O)O
Note: nearly all actives have a fitted effect of over 60% in size.
Potency is the fitted concentration of half-maximal effect.

`CC(CCc1ccc2c(c1)OCO2)NN` (configuration not stated): the max response with CRL-7250 was -8.5%. Also, the call in the test with HEK293 was inactive.
In the case of `CC(C)(C)NCC(O)COc1ccccc1OCC1CCCO1` (configuration not stated), the max response in the test on CRL-7250 was -2.81%; in the test with HEK293 it was -1.05%.
`CCCC(CCC)(C(=O)OCC)C(=O)OCC`: the values for the max response in the test with CRL-7250 and with HEK293 were -5.21% and 2.87%, respectively.
With `COc1ccccc1N1CCN(CCN2C(=O)CC3(CCCC3)CC2=O)CC1`, the max response with CRL-7250 is -8.79%. In addition, in the test on HEK293, the compound was called inactive.
As to `[O-][n+]1cccc(/C(Cl)=N/OC[C@@H](O)CN2CCCCC2)c1`, the max response was 4.98% with CRL-7250 and -1.36% in the test on HEK293.
On to `CCCCCCCCCCCCCCCCCCN(C)C`, for which the max response was -11.6% in the test on CRL-7250 and -2.54% in the test with HEK293.
On the same counts, the results for `CCO[C@H](Cc1ccc(OCCc2ccc(OS(C)(=O)=O)cc2)cc1)C(=O)O` are -4.09% and -6.35%.
Turning to `CCCCOC(=O)CCCCCCCCC(=O)OCCCC`, the max response with CRL-7250 is 0.0544%; in the test on HEK293, 1.21%.
As for `CNC(=O)c1cnn(-c2nc(N)c3ncn([C@@H]4O[C@H](CO)[C@@H](O)[C@H]4O)c3n2)c1`, the max response in the test with CRL-7250 is -10.9%. In addition, in the test on HEK293, the outcome was inactive.
As for `CCOC(=O)NNc1nncc2ccccc12`, the max response was -0.257% in the test on CRL-7250 and -5.42% in the test on HEK293.
`COC(=O)c1cc(Cl)ccc1OC`: the max response in the test with CRL-7250 was -7.71%. Moreover, in the test on HEK293, the result was inactive.
As for `COc1cc2c(cc1OC)C(=O)CC2`, in the test on CRL-7250, the compound was called inactive. For the same compound, the max response in the test with HEK293 is 3.36%.
As to `CC(=O)N1CCN(c2ccc(O)cc2)CC1`, the values for the max response in the test with CRL-7250 and in the test on HEK293 were -1.56% and -2.95%, respectively.
On to `COc1cc(C(=O)NC2CCCNC2)cc(OC)c1OC` (configuration not stated), for which the figures for the max response in the test with CRL-7250 and in the test with HEK293 were 1.65% and -8.29%, respectively.
`COc1ccc(CCC(C)=O)cc1`: the max response in the test on CRL-7250 is -2.07%. For the same compound, the outcome in the test with HEK293 was inactive.
Regarding `Cc1ccc2ccc(Cl)cc2n1`, the call in the test with CRL-7250 and in the test with HEK293 was inactive.
With `OC1(c2ccccc2)CCNCC1`, the max response in the test with CRL-7250 was 0.914%; with HEK293, 1.58%.
`CC(=O)[C@H]1CC[C@H]2[C@@H]3C=CC4=CC(=O)CC[C@@]4(C)[C@@H]3CC[C@]12C`: the max response is -2.73% and 1.98% in the test on CRL-7250; -2.74% in the test on HEK293.
In the case of `OCCCc1ccccc1`, the max response is -10.6% in the test on CRL-7250 and -4.71% with HEK293.
For the compound `CCOC(=O)C(=O)CCCCCCl`, the outcome with CRL-7250 was inactive. Also, the max response with HEK293 was -7.06%.
On to `CCOC(=O)C(=O)c1csc(NC=O)n1`, for which the values for the max response in the test on CRL-7250 and in the test on HEK293 were -5.63% and 3.1%, respectively.
Take `Cc1cccc(C)c1NC(=O)c1ccc(N)cc1`: the results for the max response in the test with CRL-7250 and with HEK293 were -0.144% and -2.32%, respectively.
Take `Nc1nc(=O)n([C@@H]2O[C@H](CO)[C@@H](O)[C@@H]2F)cc1I`: the max response with CRL-7250 is -26.4%. The result in the test on HEK293 was inactive.
In the case of `Cc1ccc(-c2ccccc2C#N)cc1`, the max response with CRL-7250 was 2.16%. Further, the compound was classed as inactive with HEK293.
The corresponding values for `O=C(O)[C@H](O)[C@@H](O)[C@H](O[C@@H]1O[C@H](CO)[C@H](O)[C@H](O)[C@H]1O)[C@H](O)CO` are -2.55% and “inactive”.
Turning to `CCCCCCCC(=O)[O-].CCCCCCCC(=O)[O-].[Zn+2]`, the values for the max response with CRL-7250 and in the test with HEK293 were -4.35% and -2.75%, respectively.
On to `CN1CCN(N)CC1`, for which, in the test with CRL-7250, the max response is -18.2%. For the same compound, in the test on HEK293, the call was inactive.
In the case of `NS(=O)(=O)c1cc2c(cc1Cl)CN(C1CCCCC1)C2=O`, in the test on CRL-7250, the max response is -6.27%. Moreover, the call in the test with HEK293 was inactive.
Consider `NCCCC(N)CC(=O)NCC1NC(=O)C(CO)NC(=O)C(N)CNC(=O)C(C2CCN=C(N)N2)NC(=O)C(=CNC(N)=O)NC1=O` (stereo not drawn) (H-[Dap]S[Dap](ξβ3hOrn)[ΔAla(3-NHCONH2)][X10]; lactam 1-C; configuration not given here), for which the max response in the test on CRL-7250 is -12.1%; with HEK293, -7.39%.
Turning to `CC1c2ccccc2CN1NC(=O)c1ccc(Cl)c(S(N)(=O)=O)c1` (configuration not stated), the figures for the max response in the test on CRL-7250 and in the test on HEK293 were -8.72% and -4.92%, respectively.
As to `C=CCNc1nc(NCC=C)nc(N2CCN(C(c3ccc(F)cc3)c3ccc(F)cc3)CC2)n1`, the max response in the test with CRL-7250 was -3.37%. In addition, the Potency in the test on HEK293 is 8.41 µM (active).
For the compound `COC(=O)c1cc(S(N)(=O)=O)ccc1OC`, the max response is -27.4% in the test on CRL-7250 and 4.21% in the test with HEK293.
`O=C(CCOCCOCCOCCOCCC(=O)Nc1c(I)cc(I)c(C(=O)O)c1I)Nc1c(I)cc(I)c(C(=O)O)c1I`: the max response in the test on CRL-7250 was -8.36%. Also, in the test with HEK293, the compound was classed as inactive.
Take `C[C@]12CCC(=O)C=C1CC[C@@H]1[C@@H]2[C@@H](O)C[C@@]2(C)[C@H]1CC[C@]2(O)C(=O)COC(=O)CCC(=O)O`: the max response in the test on CRL-7250 is -0.174%; in the test on HEK293, 3.66%.
Take `CCCCCC1Nc2cc(C(F)(F)F)c(S(N)(=O)=O)cc2S(=O)(=O)N1` (configuration not stated): the values for the max response in the test on CRL-7250 and in the test with HEK293 were -8.64% and -4.59%, respectively.
As for `Cc1ccc(/C=N/n2c(-c3ccccc3)csc2=S)cc1`, the max response is -8.42% with CRL-7250 and 1.19% with HEK293.
`O=S(=O)(O)c1ccc2nc(-c3ccccc3)[nH]c2c1`: the Potency result in the test with ECU, in the test with FAB9, in the test on GB4, with HB3, in the test on ICS and in the test with JCK was “inactive” each time. Moreover, the Potency result in the test on N140, in the test on P93_24, in the test on P94_40, in the test with PAD, in the test on PC15 and with PC26 was “inactive” each time. The Potency result in the test with PC49, with SC27B, with TAB109, in the test on TAB113, with TAB165 and in the test with W2 was “inactive” each time.
As for `CN1CCC(Nc2ncc3ncnc(Nc4ccc(F)c(Cl)c4)c3n2)CC1`, the Potency in the test on ECU was 12.6 µM (active); with GB4, 13.5 µM (active); with ICS, 6.31 µM (active); in the test on JCK, 7.94 µM (active); with N140, 10 µM (active); in the test with P93_24, 7.08 µM (active). Further, the Potency with P94_40 was 8.91 µM (active); in the test on TAB109, 11.2 µM (active); in the test with TAB165, 11.2 µM (active); in the test on W2 it was 5.36 µM (active).
In the case of `CC(=O)Nc1ccn(C2COC(COC(=O)c3ccccc3)O2)c(=O)n1` (configuration not stated), the Potency with HEK293 was 18.8 µM (active).
Still for that read-out and setting: the same measure for `COC(=O)[C@H]1[C@H]2C[C@@H]3c4[nH]c5cc(OC)ccc5c4CCN3C[C@H]2C[C@@H](OC(=O)/C=C/c2ccc(O)c(OC)c2)[C@@H]1OC`: 9.44 µM (active).
